The target in the test is CD180. The experiment in a line: pooled miR-30 sensor sort-seq; sequence = guide strand. The settings on record: shRNA.
The sequence TTGAGTTGCAGACTGCAGCAGT had a sensor-assay potency score (higher = more potent) of 0.0591.
The result for TACACTGAGAACTAATTTCTTG reads -0.423; that for TTTAACTGCAAAAAATAGCAGA, -0.349; that for TAGTAGAGTTCTGCAGACCATT, -1.3.
Turning to TAAATTAATGGTGCTCTGCTGG, the sensor-assay potency score (higher = more potent) was -0.664.
In turn, TTGGTCTTCGTGATAGTCCCAT showed a sensor-assay potency score (higher = more potent) of 0.105.
For TTGTGTTTGGTAGAGTGTCAGG, the sensor-assay potency score (higher = more potent) was -0.807.
TTTAACATTATTGCCATTGAAG: the sensor-assay potency score (higher = more potent) is -1.17.
In turn, TAGCTGAGGACATTCTTTGAAT displayed a sensor-assay potency score (higher = more potent) of -0.948.
For TGAAGTAGGTTGGTCTTCGTGA, the sensor-assay potency score (higher = more potent) is -0.298.
Further: reference of the scale not given here.
